# Assay outcomes as filed in PubChem.
# The sample as a whole holds a higher share of hits than the screen did.
# Tgondii IFNg = blocks Toxoplasma gondii growth in the presence of IFN-gamma; hit rate 3.8% among 69,000; activity change, negative = inhibition, % (no concentration beside the values); Toxoplasma gondii growth in IFN-gamma-treated host cells; active compounds read low; AID 1259416; in the data active = activity change below about -70%, passing the limit was not always enough;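 note: host cells are HeLa cells infected with Toxoplasma gondii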
# Numbers stand for hits; n = inactive; ! = not confirmed by another sample.
SMILES,Tgondii IFNg
CCc1cc(C(F)(F)F)c2c(C3CCN(C(=O)c4cc(C(C)C)[nH]n4)CC3)noc2n1,-76
Cc1ccnc(C(NC(=O)c2cnc3cccc(C)n3c2=O)C2CC2)c1 (configuration not stated),n
COc1cc(C(=O)N2CCc3c([nH]c4ccccc34)C2c2ccc(SC)cc2)cc(OC)c1OC (configuration not stated),n
Cc1cccc(-c2nnc(-c3nc(NCc4ccc(N(C)C)cc4)c4ccccc4n3)o2)c1,n
CCC(=O)c1ccc(OCC(O)CN2CCN(c3ccccc3)CC2)cc1 (configuration not stated),n
Cc1cnc(N2CCc3onc(COc4cccnc4)c3C2)nc1,n
Cc1ccc(CN2CC[C@@H](OCC3CC3)[C@H]2Cc2ccccc2)o1,n
COc1ccccc1OCC(=O)N1CCC[C@]2(C[C@@H](OC)CO2)C1,n
O=C(NCc1ccccc1)c1nc2c(s1)CCN(C(=O)c1ccncc1)CC2,-74.4
CCn1c(SCc2nc(-c3cccc(C)c3)oc2C)nc(=O)c2c(C)cc(C)nc21,n
Cc1nn(-c2ccccc2)nc1C(=O)Nc1ccc2c(c1)OCCO2,n
O=C(c1cnn2cc(CCO)cnc12)N1C[C@@H]2[C@@H]3CC[C@@H](C3)[C@@H]2C1,n
Cc1nc(CN2CCN(C)C(=O)C23CCN(Cc2ccc(C(C)C)cc2)CC3)cs1,n
O=C(O)c1ccccc1O,n
CSc1ccc2c(c1)N(CCC1CCCCN1C)c1ccccc1S2 (configuration not stated),-95.3!
COc1ccc2c(c1)C=C(CN(C)Cc1cc(-c3ccncc3)no1)CO2,n
CC(=O)[C@H]1[C@H](C#N)C[C@H]2[C@@H]3CC=C4C[C@@H](O)CC[C@]4(C)[C@H]3CC[C@@]21C,-84.4
CCOc1ccc(CNc2nc(-c3nnc(-c4cccc(C)c4)o3)nc3ccccc23)cc1,n
CCS(=O)(=O)N1CCN(c2ccc(Nc3ncc(C(N)=O)c(NC4CC4)n3)cc2)CC1,n
COc1ccc2ncc3c(c2c1)-c1cc(Cl)ccc1OC3,n
Cc1ccc2[nH]c3c(=O)n(CC(=O)NCc4cccnc4)cnc3c2c1,n
Cc1ccc(-c2nc(Cn3nnc(C(=O)Nc4ccccc4C)c3C)c(C)o2)cc1,-88
Cc1cccc(NC(=O)N2CCC3(CC2)Nc2ccccc2-n2cccc23)c1,n
COc1ccc(S(=O)(=O)N2CCC3(CC2)Nc2ccccc2-n2cccc23)cc1Cl,n
CCCNC(=O)c1ccc2ccc(N3CCN(C(=O)N(C)C)CC3)n2c1,n
SMILES,Tgondii IFNg
COCCC(=O)NCC1Cc2cc(-c3cccc(C(=O)OC)c3)cc(Cl)c2O1 (configuration not stated),n
O=C(NCc1cn2cccnc2n1)c1cn(CCCc2ccccc2)nn1,n
COC(=O)c1cn(C(C)C)cc(C(=O)N2C[C@H]3CC=CC[C@H]3C2)c1=O,n
CN(C)S(=O)(=O)c1ccc2c(c1)cc(C(=O)NC1CCCC1)n2Cc1ccncc1,n
CCC(CC)C(=O)N1CCC(C(=O)NCCc2csc(-c3ccccc3)n2)CC1,n
CN1CCn2c(-c3ccccc3)cnc2C12CCN(S(=O)(=O)c1ccccc1)CC2,-108
CC(C)(C)n1nc(-c2cccc3ccccc23)c2c(N)ncnc21,-76.0!
CSc1ccc(C2c3[nH]c4ccccc4c3CCN2C(=O)CCc2ccccc2)cc1 (configuration not stated),n
Cc1ccc(C(=O)NCCc2sc(-c3ccc(F)cc3)nc2C)cc1C,n
O=C(NCc1cccc(F)c1)Nc1ccc(-c2nc(-c3ccccc3)co2)cc1,n
N#CCc1nn(-c2ccccc2)c(-n2cccc2)c1C#N,n
c1cc2c(cc1-c1csc(-c3ccc4c(c3)OCCO4)n1)OCCO2,n
COc1ccc(S(=O)(=O)Nc2ccc3c(c2)C(=O)N([C@@H](C)CO)C[C@@H](C)[C@@H](CN(C)S(=O)(=O)c2ccc(Cl)cc2)OCCCC[C@@H](C)O3)cc1,-137
O=C(Nc1cccc(Cn2cncn2)c1)c1cc(-c2ccccn2)nc2ccccc12,n
CCc1nccn1CCC(=O)N1CCC(c2nn(C)c(=O)n2CC)CC1,n
Cn1cc(CN2CC(OCc3cccnc3)CN(Cc3cccc4ccccc34)CC2=O)cn1 (configuration not stated),n
CCC(C(=O)N(C)Cc1ncccc1C)N1Cc2ccccc2C1=O (configuration not stated),n
Nc1[nH]c(=O)ncc1F,-79!
CC(C)CN1C[C@@H]2C[C@H](C(=O)N3CCOCC3)[C@@H](C1)O2,n
O=C(c1cccs1)N1CCc2c([nH]c3ccccc23)C1c1cccnc1 (configuration not stated),n
Cc1ccc(-c2nc3c(s2)CN(C(=O)NCc2ccccc2)CC3)cc1,n
CN(C)CCNC(=O)C1CC2CN(Cc3cnn(C)c3)CC1O2 (configuration not stated),n
O=C1NC2(C=Cc3c(ccc4ccccc34)O2)Oc2ccccc21 (configuration not stated),-107
COc1ccc(CC(=O)NCCc2csc(-c3cccc(F)c3)n2)cc1,n
O=C(NCCCN1CCCC1)C1CCN(Cc2cc3ccccc3n2Cc2ccccc2Cl)CC1,n
SMILES,Tgondii IFNg
COc1ccc2[nH]c3c(c2c1)CCN(C(=O)c1ccc(C)cc1)C31C(=O)Nc2ccccc21 (configuration not stated),-97
O=C(CCC1C(=O)Nc2ccccc21)NCc1cc(Cl)c2c(c1)OCCCO2 (configuration not stated),n
C[C@@H]1CN([C@@H](C)CO)C(=O)c2cc(NC(=O)Nc3cccc4ccccc34)ccc2O[C@@H](C)CCCCO[C@@H]1CN(C)S(=O)(=O)c1cn(C)cn1,n
OCC1OC(n2cnc3c(NC4CCCC4)ncnc32)C(O)C1O (configuration not stated),n
O=C(CC1CCc2ccccc21)Nc1ccccc1-c1nn[nH]n1 (configuration not stated),n
O=S(=O)(Nc1ccc(Oc2ncnc3cc(Cl)ccc23)nc1)c1cccs1,n
COc1cc2oc(-c3ccc(O)cc3)cc(=O)c2c(OC)c1O,-82
CC(=O)NCCc1csc(-c2ccc(F)cc2)n1,n
CCCCCC(=O)O[C@]1(C(C)=O)CCC2C3CCC4=CC(=O)CC[C@]4(C)C3CC[C@@]21C (some centres not stated),-80.7
COCCN1CCCC2(CCN(C(=O)C3CCOCC3)CC2)C1=O,n
CC1=CC(C)(C)N(C(=O)c2ccccc2)c2ccc(OC(=O)c3ccccc3)cc21,n
Cc1ccc(NC(=O)C(=O)NCCc2csc(-c3cccc(F)c3)n2)cc1F,n
Cc1ccccc1NC(=O)CC(=O)NC(CC(C)C)c1ncnn1C (configuration not stated),n
C=CC(=O)N1CCC2(CCC(=O)N2CCN2CCCC2)CC1,n
C[C@H](CO)N1C[C@H](C)[C@H](CN(C)CC2CC2)OCCCC[C@H](C)Oc2ccc(NC(=O)c3ccccc3)cc2C1=O,-83
CSc1nc(-c2ccc(Cl)cc2)nc(N)c1-c1ccccc1,n
CC(c1cccc(-c2ccc[nH]c2=O)c1)N1CCCC1 (configuration not stated),n
Cc1ccc(S(=O)(=O)Nc2ccc3c(c2)C(=O)N([C@@H](C)CO)C[C@H](C)[C@@H](CN(C)S(=O)(=O)c2cccs2)OCCCC[C@H](C)O3)cc1,-99
CC(C)c1ccc(C(=O)NCCOc2ccc(C(=O)O)cc2)cc1,n
O=C(NC1CCN(CCCCC2(C(=O)NCC(F)(F)F)c3ccccc3-c3ccccc32)CC1)c1ccccc1-c1ccc(C(F)(F)F)cc1,-74
CCc1cnc(C)nc1N1CCC2(CCOCC2)CC1,n
Cc1ccc(CN[C@@H]2COC[C@H]2Cc2cc(C)no2)cc1,n
CCOCC1CN(C(=O)N2CCCC2)Cc2cnn(CC)c21 (configuration not stated),n
COc1ccc(S(=O)(=O)N(C)C[C@@H]2OCCCC[C@@H](C)Oc3ccc(NC(=O)Cc4ccccc4)cc3C(=O)N([C@@H](C)CO)C[C@H]2C)cc1,n
CN1CCN(c2ccc3ccc(C(=O)CCN4CCOCC4)cn23)CC1,n
C#C[C@]1(O)CC[C@@H]2C3[C@H](C)CC4=C(CCC(=O)C4)[C@H]3CC[C@@]21C (some centres not stated),n
